# High-throughput results deposited in PubChem BioAssay by Broad Institute.
# Tg IFNy HTS: T. gondii growth inhibition under IFN-gamma; Toxoplasma gondii growth in IFN-gamma-treated host cells; stronger effect = lower value; activity change, negative = inhibition, % (test concentration not listed); actives 3.8% (n = 69,000); in the data active means activity change below about -70%, passing the limit was not always enough;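 further: host cells are HeLa cells infected with Toxoplasma gondii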
# * hit, by the source's call; i = inactive; ! = a repeat was not active. Only a selection was taken, and hits are over-represented in it overall.
SMILES,Tg IFNy HTS
COc1cccc(S(=O)(=O)N2CCCCN3[C@H](C2)[C@@H](c2ccc(C#CCC(C)C)cc2)[C@@H]3CO)c1,-33
Cc1cccc(C)c1NC(=O)CN1CCC(Nc2nc3c(c(=O)[nH]2)CCCC3)CC1,-13
c1coc(-c2nnc3n2C2(CCCC2)Cc2ccccc2-3)c1,40
O=C(NO)c1ccccc1O,-9
Cc1cccc(NC(=O)CC(=O)N(C)Cc2nccn2Cc2ccccc2)c1C,35
CCOC(=O)c1nc(Nc2ccc(F)c(Cl)c2)c2ccccc2n1,-51
COc1ncc(C(=O)NC(Cc2ccccc2)c2ccc3c(c2)OCCO3)cn1 (centres undefined),67
O=C(NC1CCCCCCC1)C1CC(=O)N(CCc2c[nH]c3ccc(Cl)cc23)C1 (centres undefined),-92*
CC(=O)[C@@]1(O)CC[C@H]2[C@@H]3CCC4=CC(=O)CC[C@]4(C)[C@H]3CC[C@@]21C,8
O=C(NCC1(c2ccccc2)CCOCC1)c1cc(C2CC2)[nH]n1,-3
N#CC1(C(=O)N2CCC(F)(F)C3(CCN(c4cnccn4)C3)C2)CC1 (centres undefined),-47
COc1cc(Nc2nc(SCc3ccccc3F)nc3ccccc23)cc(OC)c1OC,-14
CC(C)Nc1nc(-c2nnc(-c3cccc(Cl)c3)o2)nc2ccccc12,-40
COc1cc(CN(Cc2ccccc2)CC2CCCO2)cc(OC)c1OC (centres undefined),1
Cn1c(=O)c2c3nc4ccccc4cc3c(=O)n(C)c2n(C)c1=O,-13
COc1cc2c(cc1OC)C1c3ccccc3N(Cc3ccccc3)C(=O)N1CC2 (centres undefined),-3
COC(=O)c1ccc(CSc2ccccc2N)o1,69
O=C(CCc1ccccc1)Nc1ccccc1C(F)(F)F,30
CCC(=O)N1CCCc2ccccc2C1c1ccnc(Oc2cccnc2)c1 (centres undefined),-8
Cc1cc(C(=O)N(C)CCCc2cnn(C)c2)n[nH]1,-7
O=C(Cn1ncc2c(N3CCCC3)ncnc21)Nc1ccc(Oc2ccccc2)cc1,-60
Cn1nc(-c2cccc(F)c2)c2c1C[C@H]1CN(Cc3ccncc3)C[C@H]21,-6
CN(C)C(=O)CN1CCN(Cc2cccc(C(=O)Nc3cnn(C)c3)c2)CC1,11
CCOC(=O)c1c(NC2=NC3(CCCCC3)Cc3ccccc32)sc2c1CCCC2,31
Cc1cc(C)c(NC(=O)CN2C(=O)CCc3cc(S(=O)(=O)N4CCC(C)CC4)ccc32)c(C)c1,-31
SMILES,Tg IFNy HTS
COc1cccc(S(=O)(=O)N2CCCCN3[C@@H](CO)[C@@H](c4ccc(C#CCC(C)C)cc4)[C@@H]3C2)c1,-64
CN(C)c1ncc(-c2cnn(C)c2)c(C2CCCCN2C(=O)CCc2ccc(F)cc2)n1 (centres undefined),-1
CSc1sc(C(=O)N2CCc3ccccc32)cc1S(=O)(=O)C(C)C,33
CCCN(C)C[C@@H]1Oc2cc(/C=C/c3ccccc3)ccc2S(=O)(=O)N([C@@H](C)CO)C[C@H]1C,-91*
O=C(c1cccc(CC2CCNCC2)c1)N1[C@@H]2CC[C@H]1CC(O)C2 (some centres undefined),-50
COc1ccccc1-c1nc(Cc2noc(-c3ccc(F)cc3)n2)c(C)o1,23
COC(=O)c1sc(-c2cccs2)cc1NS(=O)(=O)c1ccsc1C(=O)OC,-85*
COc1cccc(-n2c(=O)c(C(=O)Nc3ccc(C)cc3C)c(O)c3cccnc32)c1,69
O=C(Nc1cccc(F)c1)N1CC(C(=O)N2CCOCC2)C2(CCOCC2)C1 (centres undefined),-6
c1ccc2[nH]c(N3CCN(Cc4cc5n(n4)CCNC5)CC3)nc2c1,48
C[C@]12CCC3c4ccc(O)cc4CCC3C1CC[C@@H]2O (some centres undefined),-74*
CC1CCN(C(=O)CCNc2c(-c3cccc(F)c3)nc3cnccn23)CC1,177
CN(C)c1cncc(-c2cccc(-n3cccn3)c2)n1,190
COc1ccc(C(=O)NC2CCCc3c2cnn3Cc2ccccc2Cl)cc1 (centres undefined),-80*
O=C(CN1C(=O)CCc2cc(Br)ccc21)Nc1ccccc1,9
COc1ccc2[nH]c3c(c2c1)CCNC31C(=O)N(CCC(C)C)c2ccccc21 (centres undefined),68
O=C(NCCc1csc(-c2ccc(F)cc2)n1)c1ccc(F)cc1,-79*
CCOc1ccccc1CNC(=O)c1nc(N2CCOCC2)c2ccccc2n1,-66
CCC(=O)N1CCc2c([nH]c3ccccc23)C12C(=O)N(C)c1ccc(Br)cc12 (centres undefined),109
CC(NC1CSCCSC1)c1cn2ccsc2n1 (centres undefined),6
Cc1nc(-c2cccc(-c3cccc4ccnn34)c2)no1,8
CC(C)CN1C[C@@H]2CCN(c3ncc(F)cn3)CC[C@H]2S1(=O)=O,40
OC(CCCN1CCCCC1)(c1ccccc1)c1ccccc1,0
Cc1ccccc1C(=O)Nc1ccc(-c2nc(Cn3nc(C)c(C)c3C)c(C)o2)cc1,-97*
CS(=O)(=O)N1CCC2(CC1)CC(Nc1ncccn1)C2,301
SMILES,Tg IFNy HTS
Cn1nc(-c2ccccc2)cc1NC(=O)C1CCCCC1,47
COc1ccccc1CN(C(=O)c1ccc(N2CCOCC2)cc1)C1CCN(C)CC1,9
Cc1cccc(C(=O)Nc2ccc(-c3nc(Cn4nc(C)c(C)c4C)c(C)o3)cc2)c1,-91*
Cc1ccccc1NC(=O)N1CCC(c2nc(C(=O)N3CCOCC3)c(C)o2)CC1,-25
Cc1noc(-c2ccccc2OCC(=O)N2CCCN(c3ccccn3)CC2)n1,-2
COc1ccc(CCC(=O)N2CCC3(CC2)Nc2ccccc2-n2cccc23)cc1,-115*
CCC(C)N1Cc2[nH]nc(COCc3cccnc3)c2C1 (centres undefined),i
CCN1C(=O)C2(CCN(Cc3cccnc3)CC2)CC12CCN(S(C)(=O)=O)CC2,0
COc1ccc(-c2nc(C(=O)NC(C)CN3CCOCC3)cs2)cc1 (centres undefined),26
O=C(O)c1c2ccccc2nc2ccccc12,-75*
COc1ccc(-c2nnc(-c3nc(NC4CCCCC4)c4ccccc4n3)o2)cc1,-23
CCN1c2cc(C)ccc2-n2cccc2C12CCN(C(=O)Nc1cccc(Cl)c1C)CC2,-28
Cc1ccc(C)c(S(=O)(=O)N2CCC3(CC2)Nc2ccccc2-n2cccc23)c1,44
c1ccc(CNc2ccc(C3c4ccccc4Oc4ccccc43)cc2)cc1,-97*
C[C@H](NC(=O)Cc1cc(F)cc(F)c1)C(=O)N[C@@H]1C(=O)N(C)c2ccccc2-c2ccccc21,-83*
C[C@@H]1CN([C@@H](C)CO)S(=O)(=O)c2ccc(C#Cc3ccccc3F)cc2O[C@H]1CN(C)C(=O)Cc1cccnc1,-90*
O=C(N/C=C/c1ccsc1)Sc1cc(C(F)(F)F)cc(C(F)(F)F)c1,48
CC(=O)c1cc(C(=O)NCCc2nc(-c3cccnc3)n[nH]2)cs1,-36
COc1ccc(CN2C[C@@H]3CC[C@@](O)(c4ncccc4C)[C@@H]3C2)cc1,-51
Cc1oc(-c2ccccc2)nc1Cn1nnc(C(=O)Nc2ccccc2)c1C,-64
O=C(Nc1ncc(Cc2cccc3ccccc23)s1)c1ccc(Cl)cc1,-101*
Cc1nn(CCC#N)c(C)c1Cc1c(Cl)cccc1Cl,-111*
